# According to PubChem BioAssay (NCI):
# “And” between values parts separate entries of the source, which are not always exact repeats. Equal entries are not always repeated. The panel holds about 83,000 compounds, 20% with a hit somewhere; the sample as a whole holds those more often.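 Cells were grown in 96-well plates and exposed to the test compound at a single concentration for 48 hours; results are reported as percent growth, with values below 10 considered active.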 Values without a mark were called inactive. The source made the active and inactive calls.
# Test system: MDA-MB-468 breast
# Assay: NCI-60 one-dose screen, 48 h (100 = growth as untreated, 0 = no growth, -100 = all killed)
# Conditions: 10 µM unless noted
row,Structure (SMILES),growth
1,Cc1cc(O)c2c(c1)C(=O)C(c1c(C)cc3c(c1O)C(=O)C=CC3=O)=CC2=O,53.2%
2,O=C(NCCNc1nccc(-c2c(-c3cccc(O)c3)nc3sccn23)n1)c1cccc(C(F)(F)F)c1,70.5%
3,CCCC(=O)OCC1OC(n2cnc3c(=S)nc(N)[nH]c32)C(OC(=O)CCC)C1OC(=O)CCC (stereo not given),47.7%
4,CC(=O)c1ccc(C)cc1,98.4%
5,C=C(C)[C@@H]1CC=C2c3sc(-c4ccc(C)cc4)nc3C[C@@H](C)[C@]2(C)C1,108%
6,COc1ccc(NC(=O)Nc2ccccc2CNc2nc(Nc3ccc(OCCN4CCCC4)cc3)ncc2Cl)cc1,-43.5% (active)
7,CSc1ccc(-c2n[nH]nc2-c2cc3ccccc3s2)cc1,54%
8,N#Cc1c(-c2ccc(Br)cc2)cc(-c2c[nH]c3ccccc23)nc1N,7.56% (active)
9,N#C/C(=C\NC(=S)N=Nc1c(O)[nH]c2ccccc12)c1nc2ccccc2s1,79.8%
10,CCCCCCN1C(=O)/C(=c2\sc3n(c2=O)C2C(NN=3)N(CC)C(=O)N2CC)c2ccccc21 (stereo not given),-10.2% (active)
11,COc1ccc(C(=O)C/C(=C\c2ccc(Cl)cc2)C(=O)NCc2ccccc2)cc1,69.7%
12,CC[C@H](C)[C@@H]1NC(=O)[C@H](Cc2ccc(O)cc2)N(C)C(=O)[C@H](Cc2ccccc2)NC(=O)CN(C)C(=O)[C@@H]2CCCN2C(=O)[C@@H](Cc2ccccc2)N(C)C(=O)[C@H](CC(C)C)NC1=O,-13.3% (active)
13,COCCOc1ccc(-c2csc(NC(C)=O)n2)cc1NS(=O)(=O)c1cccc2c(N(C)C)cccc12,90.3%
14,CCCCNC(=O)NS(=O)(=O)c1ccc(N2N=C(c3ccc(C)cc3C)CC2c2ccc(N(C)C)cc2)cc1 (stereo not given),60%
15,CS(=O)(=O)N1CCN(Cc2cc3nc(-c4cccc5[nH]ncc45)nc(N4CCOCC4)c3s2)CC1 (tested in a mixture with another compound),-47.9% (active)
16,Oc1ccc(-c2[nH]c3ccccc3c2-c2nc3ccccc3o2)cc1,26.1%
17,COc1ccc(/C=C/C(=O)NCC(C)O)cc1 (stereo not given),94.2%
18,Cc1c2c(cc[n+]1Cc1ccccc1)c1ccc(OCC3CCCCC3)cc1n2CC1CCCCC1,-86.6% (active)
19,C[N+](C)=c1ccc2nc3c(cc(Nc4ccccc4)c4ccccc43)oc-2c1,-14.8% (active)
20,O=c1ccc(=O)n(-c2nc(-c3ccc([N+](=O)[O-])cc3)cs2)[nH]1,99.3%

row,Structure (SMILES),growth
1,Cc1ccc(-c2nc([P+](c3ccccc3)(c3ccccc3)c3ccccc3)c(N3C[C@H]4C[C@H](C3)c3cccc(=O)n3C4)o2)cc1,-9.01% (active)
2,Cn1ncc(CC(=O)O)c1-n1nnc2cc(Cl)ccc2c1=O,89.5%
3,O=C1NC(=C(Cl)Cl)/C(=N/S(=O)(=O)N2CCC(C3(C(F)(F)F)N=N3)CC2)N1,32.7%
4,CC/C=C\C[C@@H](O)C/C=C1/C(=O)C=C[C@H]1C/C=C\CCCC(=O)OC,15.9%
5,CCN1C(=O)N(CC)C2Nn3c(s/c(=C4\C(=O)Nc5ccccc54)c3=O)=NC21 (stereo not given),5.05% (active)
6,O=S(=O)(O)c1cc(O)c2c(N=Cc3ccccc3O)c(S(=O)(=O)O)ccc2c1,101%
7,COc1ccc(CCN(C)CCCC(C#N)(c2ccc(OC)c(OC)c2)C(C)C)cc1OC (stereo not given),97.9% and 89.5%
8,CC(C)(C)OC(=O)N1C/C(=C\c2cccs2)C(=O)/C(=C/c2cccs2)C1,87.5%
9,COc1ccc(NC(=O)CSc2oc(-c3ccccc3)nc2S(=O)(=O)c2ccc(Cl)cc2)c(OC)c1,57.8%
10,O=S(=O)(c1ccc(N/N=C\c2ccccc2)cc1)c1ccc(N/N=C/c2ccccc2)cc1,61%
11,Cc1ccc(NC(=O)N/C(N)=N/c2nc(=O)c3ccccc3s2)cc1,89.9%
12,O=C1Nc2ccc(Cl)cc2/C1=C\c1c(-c2ccc(Cl)cc2)nc2sc(C3CC3)nn12,66.4%
13,CC1OC(C(=O)N2CCN(CCO)CC2)CC1COC1CCCCC1 (stereo not given),94.6% [50 µM]
14,CC1=CC(=O)N(c2cccc3c(N4C(=O)C=C(C)C4=O)cccc23)C1=O,23.6%
15,COc1ccc2[nH]cc(C3(c4c[nH]c5ccc(OC)cc45)C(=O)Nc4ccc(Cl)cc43)c2c1,97.7%
16,COc1cccc(/C=C2\CCc3ccccc3C2=O)c1,63.9%
17,CN1CCN(c2ccc(-c3ccc4ncc(C#N)c(Nc5ccc(F)c(Cl)c5)c4c3)cn2)CC1,10.6%
18,COc1ccc(Cn2cc3c(c2-c2cc(OC)c(OC)c(OC)c2)CCCc2cnoc2-3)cc1,48.6%
19,O=C(/C=C/c1ccc(F)cc1)Nc1ncc(Cc2ccc(F)cc2)s1,8.11% (active)
20,CN1CCCN(CCNc2nccc(-c3c(-c4cccc(O)c4)nc4sccn34)n2)S1(=O)=O,68.9%
